Here are results for 40 compounds from PubChem BioAssay (NCATS).

Several values for one entry are separate records, joined by “and”; a condition that tells them apart may be missing. Identical values can stand only once. Results filed as inconclusive are left out. Activity calls are given as the source filed them. Calls come from the whole dose curve; as a rule, active = well fitted activation curve with a large enough effect; inconclusive = small, poorly fitted or top-dose-only effect; inactive = no such curve, though single readings can be large or run the other way.
Potency is the fitted concentration of half-maximal effect.

Sequence of Cellular tumor antigen p53 (Homo sapiens) (P04637 whole entry, looked up): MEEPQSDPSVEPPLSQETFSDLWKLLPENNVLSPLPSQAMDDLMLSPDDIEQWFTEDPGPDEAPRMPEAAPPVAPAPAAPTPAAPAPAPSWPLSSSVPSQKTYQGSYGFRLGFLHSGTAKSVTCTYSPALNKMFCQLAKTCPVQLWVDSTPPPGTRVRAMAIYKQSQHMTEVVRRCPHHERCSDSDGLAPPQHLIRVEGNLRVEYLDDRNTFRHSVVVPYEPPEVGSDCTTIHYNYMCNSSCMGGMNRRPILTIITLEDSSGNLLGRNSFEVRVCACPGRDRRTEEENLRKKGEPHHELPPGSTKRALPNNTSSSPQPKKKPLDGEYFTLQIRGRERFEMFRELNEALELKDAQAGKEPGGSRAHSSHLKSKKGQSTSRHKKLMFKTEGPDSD

In the assay the target is Cellular tumor antigen p53 (Homo sapiens) (UniProt P04637). Kind of assay: Primary qHTS for small molecule compounds that upregulate eGFP-tagged delta133p53alpha (in N-terminal) cells. (AID 2060322).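 For activation: cells pre-induced with doxycycline then dosed without doxycycline; series mostly up to about 56 µM; 0% = DMSO vehicle and 100% = reference activator.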 Note: nearly all actives have a fitted effect of over 75% in size. Conditions: NCI-H358 eGFP-delta133p53alpha fluorescence, 24 h; activation: stronger effect = higher value. The source says:
Assay Development and Screening Technology
National Center for Advancing Translational Sciences (NCATS),
National Institute of Health (NIH), Rockville, Maryland
Cellular senescence (CS) is one of the hallmarks of aging and age-related diseases. Senescent cells are characterized by an irreversible growth arrest, an increase in senescence-associated beta-galactosidase (SA-beta-gal) activity and p16INK4a expression, an activation of the DNA damage response pathways, and the emergence of a senescence-associated secretory phenotype (SASP).
Delta133p53alpha, a human/primate-specific p53 protein isoform, delays or inhibits the induction of CS and SASP in various types of human cells, including progeria-derived fibroblasts, primary normal astrocytes, and CD8+ T lymphocytes. Induction of delta133p53alpha with small molecule compounds may provide therapeutic opportunities for inhibition of senescence/SASP-associated pathologies in progeria syndromes, astrocyte-mediated neuroprotection in neurodegenerative diseases, and possibly prevention and treatment of a wider range of senescence- and aging-associated diseases.
Here we report the development and validation of a cell-based quantitative high throughput screening (qHTS) assay in 1,536-well format. This qHTS assay uses the NCI-H358 cell line with doxycycline-inducible expression of enhanced green fluorescent protein (eGFP)-tagged delta133p53alpha, which allows efficient and highly quantitative measurement of the protein levels.
PROTOCOL TABLE (as described by Inglese J, Shamu CE and Guy RK. 2007)
SEQUENCE No. (e.g., 1, 2, 3, etc.); […] (e.g., Cells, Incubation, Reagent, etc.); VALUE; DESCRIPTION.
1; Cells; 4uL; 800 doxycycline treated cells / well in doxycycline-free media, 1536-well black, clear-bottom low base Aurora microplates.
2; Compounds; 23 nL; Kalypsis pin tool (Wako) equipped with 1536-well pin heads, 5-azacytidine positive control.
3; Incubation; 24 hr; 37C, 5% CO2; 95% relative humidity.
4; Aspiration; 1x; BioTek EL406 washer dispenser (Agilent).
5; Fixing; 3.5% paraformaldehyde, BioTek EL406 washer dispenser (Agilent).
6; Washing; 1x PBS; BioTek EL406 washer dispenser (Agilent).
7; Nuclei staining; 1:1000 dilution of Hoechst 33342 (Thermofisher), BioTek EL406 washer dispenser (Agilent).
8; Incubation; 20 min; in the dark at room temperature.
9; Washing; 2x, 1x PBS (ThermoFisher), BioTek EL406 washer dispenser (Agilent).
10; Reagent; 10 uL; 1x PBS per well, sealed with clear adhesive tape.
NOTES (numbers refer to sequence numbers above).
1. NCI-H358 cells expressing eGFP-tagged delta133p53alpha were grown in T75 culture flasks and treated with doxycycline for 24h, at 10 ng/ml for eGFP-D133p53a cells (N-terminal cell) and 100 ng/ml for D133p53a-eGFP cells (C-terminal cells). Cells were trypsinized, counted using a Counted 3 Automated Cell Counter (Thermo Fisher), and diluted to a concentration of 200,000 cells/ml. A Multidrop Combi Reagent Dispenser (ThermoFisher) was used to dispense 800 cells/well in […] of doxycycline-free media, into 1536-well black/clear bottom low base plates (AuroraMicroplates).
2. After plating cells, 23 nl of compound library, DMSO vehicle control or positive control (5-azacytidine) were transferred by Pin Tool (Wako). The plate map layout was the same for each plate: (column 1) non-doxycycline treated cells + DMSO vehicle control; (column 2) doxycycline treated cells + DMSO vehicle control baseline; (column 3) doxycycline treated cells + positive control 57.5 uM final concentration 5-azacytidine; (column 4) doxycycline treated cells + serial dilution of 5-azacytidine, 16-point 1:2 titration spanning 1.8 nM to […] final concentration; (columns 5-48) doxycycline treated cells + titration of library compounds.
3. Cells were incubated at 37 °C, 5 % CO2, 95% RH with breathable metal lid for 24h.
4-10. […] After two washes, 10 ul of 1X PBS (Thermo Fisher) was dispensed to each well. Clear adhesive plate seals (VWR) were applied and plates stored at 4 °C.
11. […]
Turning to `CN(C)CCn1cc(S(=O)(=O)c2cccc(F)c2)c2cccnc21`, the activation is -7.16% (inactive). For `CC=C(C)C(=O)O[C@H]1C(C)=C[C@]23C(=O)[C@@H](C=C(CO)[C@@H](O)[C@]12O)[C@H]1[C@@H](C[C@H]3C)C1(C)C`, the activation is 20.2% (inactive). The same measure, in the same setting: the value for `CN1CCC(COc2cnc(-c3cccc(Cn4nc(-c5cccc(C#N)c5)ccc4=O)c3)nc2)CC1` was -3.12% (inactive) and 9.55% (inactive). With `OCC(CO)(CO)NCC(O)Cn1c2ccc(Cl)cc2c2cc(Cl)ccc21` (stereo not given), the Potency is 23.9 µM (active). Consider `COc1ccccc1C(=O)Nc1cccc(NC(=O)c2cccc(C)c2)c1`, for which the activation was -11.7% (inactive).

In the case of `O=C(OCCN1CCOCC1)C1(c2ccccc2)CCCCC1`, the activation was -19.6% (inactive). `C[C@@H]1O[C@@H](O[C@H]2[C@H](OC(=O)[C@]34CCC(C)(C)C[C@H]3C3=CCC5[C@@]6(C)C[C@H](O)[C@H](O[C@@H]7O[C@H](CO[C@@H]8OC[C@H](O)[C@H](O)[C@H]8O)[C@@H](O)[C@H](O)[C@H]7O)C(C)(C)C6CC[C@@]5(C)[C@]3(C)C[C@H]4O)OC[C@@H](O)[C@@H]2O)[C@H](O)[C@H](O[C@@H]2OC[C@](O)(CO)[C@H]2O)[C@H]1O[C@@H]1OC[C@H](O)[C@H](O[C@@H]2OC[C@@H](O)[C@H](O)[C@H]2O)[C@H]1O` (stereo not given in full): the activation was 8.93% (inactive). On to `Oc1ccc(-c2cnc3ccc(NCc4ccco4)nn23)cc1`, for which the Potency was 26.9 µM (active). Take `NC(=O)Nc1cc(-c2cccc(F)c2)sc1C(=O)NC1CCCNC1` (stereo not given): the Potency is 19 µM (active).

For `COc1cc2ncc(-c3ccccc3)nc2cc1OC`, the activation is -16.1% (inactive). For the compound `Cc1ncc(CCCN(C)C)cc1Nc1ncc2c(n1)-c1ccc(C(F)(F)F)cc1NC(=S)C2`, the activation is 22.3% (inactive). Turning to `COC(=O)c1c(C)cc(OC(=O)c2c(C)cc(OC)cc2OC)cc1O[C@@H]1O[C@H](CO)[C@@H](O)[C@H](O)[C@H]1O`, the activation is -15.3% (inactive).

In the case of `CC(=O)OCC[N+](C)(C)C`, the activation is 15.3% (inactive). Regarding `C=C(C)[C@@H]1CC[C@]2(C(=O)O)CC[C@]3(C)C(CCC4[C@]5(C)C(CC[C@]43C)C(C)(C)[C@@H](O)[C@@H]5C(=O)O)C12` (stereo not given in full), the activation is -18.3% (inactive). As to `O=C1NC(=O)C(=Cc2ccc3c(c2)OC(F)(F)O3)S1`, the activation is 27.2% (inactive). On to `c1ccc(CN2CCC3(CCCc4ccccc43)CC2)cc1`, for which the activation is -56.7% (inactive). Regarding `Nc1ccc(C(=O)N2CC3CC(CN(Cc4ccccc4)C3)C2)cc1`, the activation was -6.21% (inactive). As for `COc1cc(NC(=O)c2cccc(-n3cc(NC(=O)Nc4cccc(C)c4)cn3)c2)cc(OC)c1OC`, the Potency is 23.9 µM (active). As for `O=C(/C=C/c1ccc(O)cc1)N[C@@H](Cc1ccc(O)cc1)C(=O)O`, the activation was 2.29% (inactive). As for `C/C=C(/C)C(=O)O[C@@H]1C[C@@H](OC(=O)CC(C)C)C2(C)C3C(=O)C=C(C)C2C3C1(C)C` (stereo not given in full), the activation is -29% (inactive). Turning to `CCCCNc1nc(N)c2[nH]c(=O)n(Cc3ccc(OCCN(C)C)nc3)c2n1`, the activation was -9.55% (inactive). Same read-out and setting: the value for `CC1=C(C/C=C(\C)CCC[C@H](C)CCC[C@H](C)CCCC(C)C)C(=O)c2ccccc2C1=O` was 18.6% (inactive).

With `C[C@@H]1CN(CC(=O)Nc2ccc3c(c2)Cc2cccc(-c4cc(=O)cc(N5CCOCC5)o4)c2S3)C[C@H](C)O1`, the Potency is 27.3 µM (active). On to `CCC(C)/C=C(C)/C=C/C1=CC2=CC(=O)C3(C)OC(C)(O)C(C(=O)OC)C3C2=CO1` (stereo not given), for which the Potency was 13.1 µM (active). In the case of `CCC(Nc1ncnc2nc[nH]c12)c1nc2cccc(F)c2c(=O)n1-c1ccccc1` (stereo not given), the activation was 4.46% (inactive). With `COc1ccc([C@H]2OC[C@H]3O[C@@H](O[C@H]4[C@@H]2NC[C@@H]4O)[C@H](O)[C@H]3O)cc1`, the Potency is 5.24 µM (active). Turning to `CCn1cc(NC(=S)Nc2cc(Cl)ccc2OC)c(C(N)=O)n1`, the activation is -5% (inactive). On to `CC(C)C(C(=O)N(C)C(C)C(N)=O)N(C)C(=O)C1CCCN1C(=O)/C=C/C=C/C(O)C(C)O` (stereo not given), for which the activation was -23.7% (inactive). Take `O=c1c(-c2ccc(O)cc2)coc2cc(O[C@@H]3O[C@H](CO)[C@H](O)[C@H](O)[C@H]3O)ccc12`: the activation is 8.65% (inactive). Consider `C=C(CCC1C(C)(O)CCC2C(C)(C)C(O)CCC12C)C(O)CO` (stereo not given), for which the activation is -7.14% (inactive).

For `COc1ccc(CNc2nc(N(CCO)CCO)nc3c2ncn3C(C)C)cc1`, the Potency is 8.49 µM (active). Regarding `CC(=CC(=O)Nc1ccccc1C(=O)O)c1ccc2ccccc2c1`, the activation is -15.6% (inactive).

Turning to `CC1OC(OC2C(CO)OC(OCC3OC(OC(=O)C45CCC(C)(C)CC4C4=CCC6C7(C)CCC(OC8OC(C(=O)O)C(O)C(OC9OC(CO)C(O)C(O)C9O)C8O)C(C)(C)C7CCC6(C)C4(C)CC5)C(O)C(O)C3O)C(O)C2O)C(O)C(O)C1O` (stereo not given), the activation is 18.3% (inactive).

Take `OC[C@H]1O[C@@H](OC/C=C/c2ccc(O)cc2)[C@H](O)[C@@H](O)[C@@H]1O`: the activation was 12.5% (inactive).

`CC1(C)CCC2=C(O1)c1ccccc1C(=O)C2=O`: the activation is -0.948% (inactive). Consider `CCC(C)/C=C(C)/C=C/C1=CC2=C(Cl)C(=O)C(C)(OC(C)=O)C(=O)C2=CN1C(CC(=O)O)C(=O)O` (stereo not given), for which the activation was 9.82% (inactive).

Take `N[C@@H](CC(=O)N1CCn2c(nnc2C(F)(F)F)C1)Cc1cc(F)c(F)cc1F`: the activation is -12.2% (inactive). As for `CN1CCN(CCCN2c3ccccc3Sc3ccc(Cl)cc32)CC1`, the activation is 23.2% (inactive) and -10.9% (inactive) and -6.59% (inactive).

For `CC(O)(CC(=O)O)CC(=O)OCc1ccc(O[C@@H]2O[C@H](CO)[C@@H](O)[C@H](O)[C@H]2O)cc1` (stereo not given in full), the activation was -13.7% (inactive). Consider `O=C(O)c1cc([N+](=O)[O-])ccc1NCCCc1ccccc1`, for which the activation is -7.19% (inactive).
